{"source": "ChEMBL document CHEMBL3433997", "about": "“St. Jude Leishmania screening dataset” (2016)", "data": [{"target": "Glucose transporter (Leishmania mexicana) (UniProt O61059)", "assay": "ST_JUDE_LEISH: Cytotoxicity at 2uM final concentration against transgenic Leishmania Mexicana promastigotes LmGT2 that are glucose transport deficient and complemented with the L. Mexicana glucose transporter 2. Activity is measured by DNA content using SYBR green in vitro", "assay_type": "functional", "units": {"inhibition": "%"}, "values": [{"molecule": "CCCc1cc(Cc2cnc(N)nc2N)cc(CCC)c1OCCCCC(=O)OCC", "inhibition": 1.54}, {"molecule": "CC(C)C[C@@H](/C=N/N1CCOC1=O)NC(=O)[C@H](CC(C)C)NC(=O)c1ccc(F)cc1", "inhibition": 6.1}, {"molecule": "CCc1c[nH]c2c(N3CCCCS3(=O)=O)cc(C(=O)N[C@@H](Cc3ccccc3)[C@H](O)CNCc3cccc(OC)c3)cc12", "inhibition": -0.23}, {"molecule": "COc1ccc(NC(=O)/C=C/c2ccccc2Cl)cc1OCCN1CCC(N(C)C)CC1", "inhibition": 1.83}, {"molecule": "O=C(Nc1cccc(CN2CCN(Cc3ccc(O)cc3)CC2)c1)c1cc2ccccc2s1", "inhibition": 8.57}, {"molecule": "CCN(CC)CCN(Cc1ccc(-c2ccc(C(F)(F)F)cc2)cc1)C(=O)Cn1c(CCc2cc(F)ccc2F)nc(=O)c2ccccc21", "inhibition": 1.58}, {"molecule": "N=C(N)Nc1nc(-c2cccc(NC(=O)NCc3ccc(OC(F)(F)F)cc3)c2)cs1", "inhibition": 0.07}, {"molecule": "Cc1cccc2nc(-c3cccc(-c4ccc(NC(=O)C(C)C(=O)NC(C)C)cc4)c3)[nH]c12", "note": "(centres undefined)", "inhibition": 2.38}, {"molecule": "CC(CN1CCN(C)CC1)C(=O)Nc1cccc(-c2ccc(-c3nc4cc(F)ccc4[nH]3)cc2)c1", "note": "(centres undefined)", "inhibition": 2.7}, {"molecule": "O=C(NC1CCCCN(Cc2ccccc2O)C1)c1cc(F)cc(F)c1", "note": "(centres undefined)", "inhibition": 3.51}, {"molecule": "COc1ccc(CN2CCC2=O)c(OC)c1", "inhibition": 3.38}, {"molecule": "O=c1[nH]ccc2nc(N[C@@H]3CCNC3)nc(Nc3cccc(S(=O)(=O)N4CCOCC4)c3)c12", "inhibition": 0.85}, {"molecule": "COc1ccc(NC(=O)/C=C/c2ccccc2Cl)cc1OCCN1CCC(N2CCCCC2)CC1", "inhibition": 7.17}, {"molecule": "Cc1ccc(Oc2ccc(CNc3nc(Nc4cccc(F)c4)nc(Nc4cccc(F)c4)n3)cc2)cc1", "inhibition": 4.75}]}]}
